# Data reported in PubChem BioAssay (NCI).
# About 83,000 compounds went through this panel and 20% of them were active in at least one assay; those are over-represented in the sample as a whole.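 Activity criterion: percent growth below 10, measured after cells in 96-well plates were exposed to a single compound concentration for 48 hours.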 Calls of active or inactive are those of the source.
# Test system: HCT-15 colon
# Assay: NCI-60 one-dose screen, 48 h (100 = growth as untreated, 0 = no growth, -100 = all killed)
# Details: 10 µM unless noted
# Method: Growth inhibition of the HCT-15 human tumor cell line is measured as a screen for anti-cancer activity. Cells are grown in 96 well plates and exposed to the test compound for 48 hours. Compounds are tested at a single concentration, which is 10^-5 M for most compounds. The reported endpoint is percent growth (GI% or GIPRCNT), where numbers from 0 - 100% represent growth inhibition, and numbers from -100% - 0 represent cell death. For example, a value of 40 represents 60% growth inhibition. A value of 0 means no net growth occurred over the course of the experiment. A value of -40 indicates 40% of cells at the beginning of the experiment died by the end of the experiment. A value of -100 means all cells are dead at the end of the experiment.
# NCI-60 Human Tumor Cell Lines Screen was performed using the standard one-dose NCI protocol, which is described in more detail at https://dtp.cancer.gov/discovery_development/nci-60/default.htm.
# Compounds with GIPRCNT values below 10 were considered active. Activity score was based on GIPRCNT using the following formula: […]
# Score is 0 for GIPRCNT values of 100 or above, 50 for GIPRCNT values of 0, and 100 for GIPRCNT values of -100.
row,SMILES,growth
1,COc1ccc(-n2nc3c(c2-c2ccc(OC)c(OC)c2)-c2oncc2CC3)cc1,55.9% (inactive)
2,Cn1cc(-c2csc(-c3cn(C)c4ncccc34)n2)c2cc(F)cnc21,61% (inactive)
3,CNc1ccc(CSc2ccc(Cl)cc2)cc1,94.8% (inactive)
4,O=C(Nc1nc2ccccc2s1)c1cc(-c2ccc(F)cc2)n2nc(-c3ccccc3)cc2n1,53.7% (inactive)
5,CC(=O)Oc1ccc(C2OC(c3ccc4ccccc4c3OC(C)=O)=NN2C(C)=O)c(OC(C)=O)c1 (stereo not given),34.1% (inactive)
6,COc1ccc2c(c1)C(=O)/C(=C/c1cccc(OCC(=O)c3ccccc3)c1)CC2,89.7% (inactive)
7,Cc1nc(N)[nH]c(=O)c1C,122% (inactive)
8,CCCCSc1cc(C)nc(N)n1,91.1% (inactive)
9,O=C1OCCCCCCCCCC#Cc2ccccc21,109% (inactive)
10,CCOC(=O)C1=C(C)N2C(=NC3=C(CCC/C3=C\c3ccc(Cl)cc3)C2c2ccc(Cl)cc2)S1 (stereo not given),-28.7% (active)
11,Oc1ccc(-c2nn(-c3ccccc3)cc2-c2nc3ccccc3s2)cc1,81.6% (inactive)
12,CN(CC(=O)Nc1nc2ccccc2[nH]1)S(=O)(=O)c1ccc(Cl)cc1,90.8% (inactive)
13,O=C1/C(=C/c2ccc3cccc(Cl)c3n2)SC(=S)N1CCc1ccc(O)cc1,86.1% (inactive)
14,CC(C)c1ccc(C(=O)Nc2sc3c(CN(C)C)c(O)ccc3c2C(N)=O)cc1,-48.7% (active)
15,C/C(=N/N=C(N)N)c1ccc(N)cc1,115% (inactive)
16,c1cnc2ccc3ncccc3c2c1,108% (inactive)
17,O=[N+]([O-])c1ccc(N/N=C\c2ccccc2[N+](=O)[O-])nc1,100% (inactive)
18,Cc1c(C(N)=O)sc2ncn(Cc3ccccc3)c(=O)c12,115% (inactive)
19,CCCc1nn(C)c2c(=O)[nH]c(-c3cc(S(=O)(=O)N4CCN(C)CC4)ccc3OCC)nc12,103% (inactive)
20,COc1ccc(C2CC(c3ccc(OC)c(OC)c3)=NN2C(=O)c2cc(OC)c(OC)c(OC)c2)c(OC)c1 (stereo not given),67.4% (inactive)

row,SMILES,growth
1,CSc1nc2c(c(=O)[nH]1)C(c1ccc(Cl)cc1)C1=C(N2)/C(=C/c2ccc(Cl)cc2)CNC1 (stereo not given),13.5% (inactive)
2,Cn1c(N)c(N=O)c(=O)[nH]c1=O,112% (inactive)
3,Cc1nnc(Nc2ccc(NC(=O)Nc3ccc(Cl)cc3)cc2)c2ccccc12,6.39% (active)
4,COc1ccc(-c2oc3cc(O)c(OC)c(O)c3c(=O)c2OC)cc1O,17.3% (inactive)
5,CC(=O)c1nc2ccccc2n1CCn1cc(CC(N)C(=O)O)c2ccccc21 (stereo not given),96.3% (inactive)
6,COc1ccc(OC)c2c1[nH]c(=O)c1c3ccccc3cn21,-46.5% (active)
7,Cn1cc(-c2csc(-c3cn(C)c4ncccc34)n2)c2cccnc21,90.6% (inactive)
8,O=C(CCc1nnc(SCc2ccccc2)s1)c1nc2ccccc2[nH]1,81% (inactive)
9,CN(C)CCCN1c2nc3ccccc3cc2Sc2cc3ccccc3nc21,2.14% (active)
10,Nc1ncc(-c2cnn(C3CCNCC3)c2)cc1-c1nc2cc(Cl)ccc2o1,-84.9% (active)
11,CCN(CC)CCOc1ccccc1-n1c(C)ccc1-c1ccccc1,90.5% (inactive)
12,CCOC(=O)/C=C(/C)Sc1cc(O)c2ccccc2c1O,-12.6% (active)
13,CC[C@@H]1OC(=O)[C@H](C)[C@@H](O[C@H]2C[C@@](C)(OC)[C@@H](O)[C@H](C)O2)[C@H](C)[C@@H](O[C@@H]2O[C@H](C)C[C@H](N(C)C)[C@H]2O)[C@](C)(O)C[C@@H](C)[C@@H]2N[C@@H](COCCOC)O[C@H]([C@H]2C)[C@]1(C)O,109% (inactive)
14,COc1cc(OC)c2sc(-c3ccc(-n4cncc4-c4ccc(N)cc4)cc3)nc2c1,69.7% (inactive)
15,O=C1c2nsnc2C(=O)c2c(F)c(F)c(F)c(F)c21,-59.1% (active)
16,Cn1cc(-c2csc(-c3c[nH]c4ncccc34)n2)c2cc(F)cnc21,61.3% (inactive)
17,c1cnc2n[nH]c(Nc3ncnc4c3sc3ncccc34)c2c1,95.1% (inactive)
18,Cc1c(C(N)=O)sc2ncn(CC(=O)Nc3ccc(Cl)cc3)c(=O)c12,117% (inactive)
19,CCCCCCCCCCCCCCCCCC1=NC(C)(C)CN1CCO,-55.4% (active)
20,COc1ccc(C(=O)/C=C/c2c(Cl)nc3c(c(C)nn3-c3ccccc3)c2-c2ccc(Br)cc2)cc1,102% (inactive)
